# Only some compounds are listed: those with a hit (about 3.5% of all), similar ones and a draw of the others.
# TMEM16A inh – mouse TMEM16A channel inhibition, primary screen | HEK293 TMEM16A/YFP iodide influx fluorescence, ionomycin | normalized B-score (activity score, 25-100; higher = stronger inhibition) at 10 µM | 310,000 compounds, 1.2% hits | AID 588511;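 active = ratio plate-corrected score three or more library SD toward inhibition, starting fluorescence score within five deviations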;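 also: score derived from kinetic fluorescence span divided by baseline fluorescence per well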
# KCNK3 block – human KCNK3 channel inhibition, primary screen. O14649. CHO-KCNK3 thallium flux, FluxOR fluorescence; stronger effect = lower value. B-score at 10 µM. 340,000 compounds, 0.84% hits. AID 602410;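 active = B-score under library mean minus 4 SD, starting fluorescence ratio at most library mean plus 5 SD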;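 also: more negative B-score means stronger inhibition of thallium flux through KCNK3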
# KCNK9 block – human KCNK9 channel inhibition | Q9NPC2 | HEK293 KCNK9, FluxOR thallium flux fluorescence; stronger effect = lower value | B-score at 10 µM | 310,000 compounds, 1.2% hits | AID 488922;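 active = ratio B-score over 3 SD below the library mean, with starting fluorescence within 5 SD of its mean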;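 also: negative B-score means less thallium flux so channel inhibition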
# Target sequence (Q9NPC2 whole entry, looked up): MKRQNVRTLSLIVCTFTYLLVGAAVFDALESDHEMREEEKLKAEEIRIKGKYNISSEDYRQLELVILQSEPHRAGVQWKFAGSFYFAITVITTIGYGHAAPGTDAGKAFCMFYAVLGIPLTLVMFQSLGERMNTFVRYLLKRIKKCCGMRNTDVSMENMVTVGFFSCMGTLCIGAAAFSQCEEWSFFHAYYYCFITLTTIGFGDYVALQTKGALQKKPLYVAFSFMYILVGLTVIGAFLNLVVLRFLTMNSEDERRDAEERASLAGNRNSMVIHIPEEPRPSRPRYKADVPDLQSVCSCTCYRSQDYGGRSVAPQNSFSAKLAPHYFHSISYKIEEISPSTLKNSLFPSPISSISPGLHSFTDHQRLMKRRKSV
# ANO1 activ – activators or potentiators of mouse TMEM16A chloride channel. Q8BHY3. 340,000 compounds, 0.3% hits. HEK293 TMEM16A/YFP-H148Q/I152L, iodide quench fluorescence; stronger effect = lower value. AID 623877. B-score at 10 µM;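 active = fluorescence-ratio B-score plate-corrected deviation score at least 3 library SD below zero, with starting fluorescence score within 5 deviations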;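 also: channel opened by trigger with iodide after compound preincubation; score built on the fluorescence ratio of max minus min over baseline; more negative score means more quench and so TMEM16A activation or potentiation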
# Kir21 inh – Kir2.1 (mouse) channel inhibition | HEK293-Kir2.1, FluxOR thallium flux fluorescence; stronger effect = lower value | B-score at 10 µM | 310,000 compounds, 0.85% hits | AID 1672;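 active = fluorescence ratio B-score at or below minus 3 SD of library scores, with starting-brightness B-score within 2 SD, cut at about -4.2 in these data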;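 also: channel flux triggered by added potassium and thallium sulfate stimulus; B-score of peak minus minimum fluorescence over baseline after thallium stimulus; more negative B-score means stronger Kir2.1 block with less thallium influx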
# TMEM16A reconf – reconfirmed blocker of mouse TMEM16A calcium-activated chloride channel; shares compounds with TMEM16A inh; HEK293 TMEM16A/YFP-H148Q, iodide quench fluorescence; ionomycin added to raise cell calcium; inhibition, % at 10 µM; 2,300 compounds, 39% hits; AID 652189;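 active = mean duplicate percent inhibition, scaled so buffer wells are 0 and the reference blocker 100, over three buffer SD above buffer mean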
# TMEM16A Ca cntr – counter-screen for TMEM16A inhibitors: effect on calcium mobilization | calcium response (% of ionomycin), % at 10 µM | shares compounds with TMEM16A inh | 2,300 compounds, 2% hits | TMEM16A/YFP HEK293, Fluo4 calcium mobilization;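 active = duplicate-averaged calcium signal over 20% of the ionomycin maximum, relative to buffer baseline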;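 also: each well's signal is peak minus trough fluorescence divided by its pre-addition baseline; 0% = buffer wells and 100% = ionomycin wells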
# YFP-HEK293 quench – parental YFP-HEK293 iodide quench counter-screen activity | shares compounds with TMEM16A inh | ionomycin | YFP ratio F(max-min)/F0 at 10 µM | 2,300 tested, under 10 active;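 active = yellow fluorescent protein signal ratio exceeding the buffer control mean by over 5 SD of those controls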;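 also: ratio is mean of duplicate wells from kinetic YFP trace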
# ClC-1 inh – blocks the rat ClC-1 voltage-dependent chloride channel; shares compounds with TMEM16A inh; 2,300 tested, under 10 active; CHO ClC-1-YFP, iodide influx fluorescence quench; iodide control reads 0, buffer control 100; ratio percent, % at 10 µM;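 active = duplicate-mean ratio percent above the mean of iodide-only control wells, which defines zero, plus 5 of their SD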;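 also: higher percent means stronger block of ClC-1 iodide influx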
# * marks the source's active call; other numbers are inactive results; i = inactive; . = no result shown.
SMILES,TMEM16A inh,KCNK3 block,KCNK9 block,ANO1 activ,Kir21 inh,TMEM16A reconf,TMEM16A Ca cntr,YFP-HEK293 quench,ClC-1 inh
Cc1ccc(OCc2ccc(C(=O)N3CCCC3)o2)cc1C,25*,i,i,i,-0.04,i,i,-1.2,-14
CC[C@@H]1CC=C[C@H]2[C@H]1C(=O)N(Cc1ccccc1)[C@H]2c1ccoc1,100*,i,i,i,-3.6,44%*,i,-1.2,-8
C=CC[C@@H](CC(=O)N(CCO)Cc1ccccc1)C(=O)N[C@H](COC(=O)[C@H](CC=C)CC(=O)OC(C)(C)C)Cc1c[nH]c2ccccc12,.,i,.,.,.,.,.,.,.
O=C(c1ccc(N2CCN(C(=O)c3ccccc3Br)CC2)cc1)c1cccc(F)c1,100*,i,i,i,3.1,17%*,i,-1,-10
O=C(CCCOC(=O)c1ccc(O)cc1O)c1ccc(Br)cc1,.,i,.,i,.,.,.,.,.
COc1ccc2c(c1)CC/C(=C\Nc1ccc3c(c1)OCO3)C2=O,25*,i,i,i,-0.99,i,i,-0.84,4
CCOC(=O)C1=C(N)OC(CCl)=C(C#N)C1c1ccsc1 (stereo not drawn),i,i,i,i,-2.5,.,.,.,.
O=C(COc1ccccc1)NC1CCCc2ccccc21 (stereo not drawn),i,i,i,i,-0.05,.,.,.,.
Cc1cc(OCC(=O)N(C)Cc2ccccc2)ccc1Cl,i,i,i,i,0.09,.,.,.,.
CC1=CC(C)(C)N(S(=O)(=O)c2ccc(C)cc2)c2ccccc21,100*,i,i,i,1.6,i,i,-0.94,-16
COc1ccc(CCN(C)CC(O)COC(c2ccc(F)cc2)c2ccc(F)cc2)cc1OC (stereo not drawn),i,i,i,i,-3.5,.,.,.,.
Cc1ccc(SCC(=O)Nc2cccc(-c3nnc(-c4ccco4)o3)c2)cc1,i,i,i,i,1.7,.,.,.,.
CCCN1CCN(CC(=O)Nc2nncs2)CC1,i,i,i,i,-0.63,.,.,.,.
Cc1ccc(C(C)(C)C)cc1S(=O)(=O)Nc1nc2ccccc2nc1Cl,100*,i,i,i,1.4,40%*,i,-1.1,-12
CCOc1ccc(CCNC(=O)Cn2nc(C)c3c(C)n(-c4ccccc4)nc3c2=O)cc1OCC,i,i,i,i,1.9,.,.,.,.
Cc1ccc(N(C)S(=O)(=O)c2ccc(-c3cc(C)no3)s2)cc1,25*,i,i,i,-1.1,33%*,i,-0.98,-12
Cc1nc(N2CCN(Cc3ccc4c(c3)OCO4)CC2)c2oc3ccccc3c2n1,.,i,.,i,.,.,.,.,.
OCC[C@@H]1C[C@H](O)[C@@H](O)[C@@]2(CCCCO2)O1,i,i,i,i,1,.,.,.,.
Cc1ccccc1-n1nc2c(c1NC(=O)c1cc3ccccc3oc1=O)CS(=O)(=O)C2,25*,.,i,.,2.3,i,i,-1.3,-8
Cc1cccc(S(=O)(=O)C(C#N)c2nc3ccccc3nc2N2CCOCC2)c1 (stereo not drawn),100*,i,i,i,2.5,i,i,-1,-14
O=c1c(O)c(-c2ccccc2)oc2cc(O)cc(O)c12,.,i,.,i,.,.,.,.,.
Oc1ccc(/C=N/Nc2ccc(Cl)nn2)c(O)c1O,i,i,i,i,-0.76,.,.,.,.
CN(C)CC/C=C1/c2cc(F)ccc2CSc2ccc(F)cc21,i,i,i,i,-2.4,.,.,.,.
C/C(=N\NC(=O)CSc1nc(C)[nH]c1[N+](=O)[O-])c1ccc(F)cc1,100*,i,i,i,-0.21,i,i,-0.93,-3
COc1ccc(OC)c(NC(=O)COC(=O)c2ccc(OC)c(S(=O)(=O)N3CCOCC3)c2)c1,.,i,.,i,.,.,.,.,.
SMILES,TMEM16A inh,KCNK3 block,KCNK9 block,ANO1 activ,Kir21 inh,TMEM16A reconf,TMEM16A Ca cntr,YFP-HEK293 quench,ClC-1 inh
Cc1ccc(Oc2c(C=O)c3ccccc3n2C)cc1,i,i,.,i,.,.,.,.,.
S=C(NCc1ccc(Cl)cc1Cl)NC1CCCCC1,25*,i,i,i,0.18,52%*,i,-0.98,-16
COc1ccc(CN2CCCC(CO)(Cc3ccc(F)cc3)C2)cc1C (stereo not drawn),i,i,i,i,-2.2,.,.,.,.
O=C(Nc1cccc(Br)c1)c1cc2ccccc2o1,25*,i,i,i,1.4,i,i,-0.9,-9
CCOc1ccc(S(=O)(=O)Nc2cc(Cl)ccc2O)cc1,100*,i,i,i,-2.6,36%*,i,-0.9,-19
O=C(Nc1cccc(F)c1)N(Cc1ccc(Cl)cc1)CC(O)C(F)(F)F (stereo not drawn),100*,i,i,i,0.07,78%*,i,-0.89,-19
COc1ccc(OC)c(S(=O)(=O)Nc2ccccc2C(F)(F)F)c1,i,i,i,i,-0.99,.,.,.,.
Cn1ccc2ccc(C3=CC(=O)C[C@H](c4ccc(F)cc4)C3)cc21,.,i,.,i,.,.,.,.,.
COc1ccc(NC(=O)CSCC(=O)NCc2ccco2)cc1,i,i,i,i,0.87,.,.,.,.
CCN1C(=O)[C@H]2[C@@H](c3ccc(-c4ccc(F)cc4)cc3)N3CCCC[C@@]3(C(=O)OC)[C@H]2C1=O,i,i,i,i,0.31,.,.,.,.
Cc1ccc(-c2nc(CS(=O)(=O)CC(=O)N3CCc4ccccc4C3)c(C)o2)cc1,25*,i,i,i,0,26%*,i,-0.9,-10
O=C(Nc1ccc(F)cc1F)N1CCCN(c2ccc(C(F)(F)F)cn2)CC1,25*,i,i,i,-0.23,18%*,i,-1.1,1
COc1cccc(/C=N/Nc2ncnc(Cl)c2N)c1O,i,i,i,i,-0.01,.,.,.,.
O=C(Cn1c(=S)[nH]c2ccccc2c1=O)NCCc1ccccc1,i,i,i,i,-0.85,.,.,.,.
CCCC(=O)N(CCN1CCOCC1)c1nc2c(OC)ccc(OC)c2s1,i,i,i,i,2.9,.,.,.,.
